Z-score data for ten molecules are collected here from PubChem BioAssay.

The source made the active and inactive calls.

The nature of assay [1]: A549 cell viability effects, profiling panel, calcein-AM fluorescence, 48 h, basal (AID 1162). The note with it: higher = more signal.
Assay [2] can be described thus: adipocyte viability effects, profiling panel, cell-based, 3T3-L1 adipocytes, calcein-AM fluorescence, 48 h, basal (AID 1163). The note with it: 3T3-L1 adipocytes viability, higher = more signal.
Assay [3] in a line: HepG2 cell viability effects, profiling panel, calcein-AM fluorescence, 48 h, basal (AID 1164). To be noted: higher = more signal.
Assay [4] can be described thus: MM1S cell viability effects, profiling panel, calcein-AM fluorescence, 48 h, basal (AID 1165).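 Note: viability of MM1S multiple myeloma cells under basal unstimulated conditions.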 The note with it: higher = more signal.
The nature of assay [5]: basal RPMI8226 viability, no added stimulus, profiling panel, cell-based, calcein-AM fluorescence, 48 h, PK04 Diversity Set (AID 1166).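 Note: cells grown under basal conditions without added stimulus.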 To be noted: RPMI8226 myeloma viability, higher = more signal.
A short description of assay [6]: basal HepG2 mitochondrial membrane potential changes, profiling panel, cell-based, JC-1 fluorescence, 24 h, 100 nL compound (AID 1167). The note with it: higher = more signal.
Assay [7] is described as follows: basal 3T3-L1 adipocyte mitochondrial potential changes, profiling panel, cell-based, JC-1 fluorescence, 3T3-L1 adipocytes, 24 h, 100 nL compound (AID 1168). The note with it: JC-1 mitochondrial fluorescence, higher = more signal, called active from +8 up or from −8 down.
Assay [8] in a line: basal RPMI8226 mitochondrial membrane potential changes, profiling panel, cell-based, JC-1 fluorescence, 24 h, 100 nL compound (AID 1169). The note with it: RPMI8226 myeloma, JC-1 mitochondrial potential fluorescence, higher = more signal.
A short description of assay [9]: basal MM1S mitochondrial membrane potential changes, profiling panel, cell-based, JC-1 fluorescence, 24 h, 100 nL compound (AID 1170). The note with it: higher = more signal.
A short description of assay [10]: A549 lung cancer cell viability effects, profiling panel, resazurin fluorescence, 24 h, PK04 Diversity Set (AID 1171). To be noted: higher = more signal, called active from +8 up or from −8 down.
Note: test concentration not given here.

For `COCC1=C2[C@@H](CCc3ccccc3)OB(O)C[C@@H]2n2c(=O)n(-c3ccccc3)c(=O)n2C1`, the z-score in assay [1] was -0.0316; in assay [2], -0.174; in assay [3], 0.602; in assay [4] it was -0.0123; in [5], -0.412; in assay [6], -1.83. Moreover, the z-score was 0.619 (inactive) in [7], 0.164 in assay [8], 0.368 in assay [9] and -0.566 (inactive) in [10].

On to `CO[C@H]1COC(=O)[C@H](C)COC(=O)CC=C[C@@H](C)[C@H](OC)COC(=O)CC=C[C@@H]1C`, for which the z-score in assay [1] is 0.593; in [2] it was -0.101; in assay [3], 0.968; in assay [4], 0.191; in assay [5] it was -0.0736; in assay [6] it was 0.69. In addition, the z-score in assay [7] is 0.0241 (inactive); in assay [8], 0.405; in assay [9] it was 0.601; in assay [10], 0.239 (inactive).

Consider `CC(C)NC(=O)[C@@H]1c2ccccc2C(=O)N(CC23CC4CC(CC(C4)C2)C3)[C@H]1c1ccc(CO)cc1`, for which the z-score is 1.39 in [1]; 0.885 in assay [2]; 1.29 in assay [3]; -0.0705 in [4]; 0.301 in assay [5]; 1.83 in [6]. Besides, the z-score in assay [7] is -0.459 (inactive); in assay [8] it was 0.433; in assay [9], -0.624; in [10], 1.18 (inactive).

With `CC(CCN1CCCCc2nc(C)c(C)cc21)=NOC(C)CN1CCCc2nc(C)c(C)cc21` (stereo not given), the z-score in assay [1] was -0.587; in assay [2], -0.315; in assay [3], -0.253; in [4], -2.66; in assay [5], -0.681; in [6] it was 0.346. Besides, the z-score in [7] is -1.7 (inactive); in [8] it was 0.133; in assay [9], -0.269; in assay [10], 0.37 (inactive).

For `C[C@@H]1C=CCC(=O)OC[C@H](C)C(=O)N[C@@H](C)C(=O)OC1`, the z-score is 0.195 in assay [1]; -0.112 in assay [2]; -0.532 in assay [3]; -0.131 in assay [4]; -0.275 in assay [5]; 0.391 in assay [6]. Moreover, the z-score was -0.871 (inactive) in assay [7], -0.0436 in assay [8], -1.26 in assay [9] and 0.156 (inactive) in assay [10].

With `COC(=O)CC=C[C@H](C)[C@H](CO)NS(=O)(=O)c1ccc(C)cc1`, the z-score in assay [1] is -0.595; in assay [2], 0.41; in assay [3], -0.392; in [4], 0.165; in assay [5] it was 0.364; in assay [6], -0.976. In addition, the z-score in [7] is -0.0535 (inactive); in [8], -0.49; in assay [9], 0.604; in assay [10], -0.711 (inactive).

Take `COC(=O)[C@H]1COC(c2ccc(OCCCO)cc2)=N1`: the z-score in assay [1] was -0.283; in assay [2], 0.568; in assay [3] it was -0.344; in [4], 0.0072; in assay [5], -0.231; in assay [6] it was -0.371. For the same molecule, the z-score in assay [7] is 0.203 (inactive); in assay [8] it was -0.16; in [9], 1.23; in [10] it was 0.0759 (inactive).

As to `CCOC(=O)[C@H](CC(C)C)NC(=O)CCC1CC(OC(=O)NCc2cccc3ccccc23)CC2(CCCC(COC(=O)NCCc3ccccc3OC)O2)O1` (stereo not given in full), the z-score in assay [1] was -0.571; in [2], -0.187; in assay [3], -0.766; in assay [4] it was 0.0779; in [5] it was -0.407; in assay [6], 0.602. In addition, the z-score in assay [7] was -0.0276 (inactive); in assay [8], -0.0975; in [9], -0.157; in assay [10], 0.45 (inactive).

In the case of `CCN1C(=O)[C@H]2[C@H]3[C@H](O)[C@H](O)CC(=NO[C@@H]4O[C@H](CO)[C@@H](O)[C@H](O)[C@H]4O)[C@@H]3CC[C@H]2C1=O`, the z-score was 1.05 in [1]; 0.462 in assay [2]; 0.484 in assay [3]; -0.944 in assay [4]; 0.0072 in assay [5]; -0.608 in [6]. Also, the z-score is 0.725 (inactive) in [7], 0.14 in assay [8], -0.385 in [9] and -0.859 (inactive) in assay [10].

`Cc1ccc(C2CC=C(C(=O)O)CN2S(=O)(=O)c2ccc(C)cc2)cc1` (stereo not given): the z-score in assay [1] was -0.789; in assay [2], 0.171; in assay [3], -1.04; in [4], -1.07; in assay [5] it was -1.65; in assay [6], -0.0791. Moreover, the z-score is -0.516 (inactive) in assay [7], -0.187 in assay [8], -0.296 in [9] and -0.716 (inactive) in assay [10].
